# Source: ChEMBL document CHEMBL3988442, “University of Dundee, Small-Polar-MMV Screening Library” (2021)
# Screen size: about 48,000 compounds; about 13,000 (27%) showed an effect of 50% or more. The list shows a part of the results.
# Test system: Wolbachia pipientis
# Test: Anti-Wolbachia Cell-Based Screen
# Format: functional
# Design: scale not given: in the data most compounds retested in dose-response had high values
# Conditions: 5 µM
row,SMILES,Percent Effect [%]
1,COc1cccc(-c2cc(NCCO)nc3[nH]ccc23)n1,17.98
2,Fc1cccc(OC2CCN(CCn3cc4ccccc4n3)CC2)c1,89.5
3,Cc1ccc(-c2cn[nH]c2C2CCCN(c3cnccn3)C2)cc1 (stereo unspecified),-26.5
4,COCCN1CCc2ncnc(NC3CC3)c2CC1,94.73
5,COc1cccc2cc(CNC(=O)N3CCCC(O)C3)oc12 (stereo unspecified),-11.96
6,CC(C)COC(C)C(=O)N1CCC(C)CC1 (stereo unspecified),-15.15
7,Cc1n[nH]c(C)c1-c1c(C#N)c(N)nc2c1CCc1[nH]ccc1-2,9.181
8,Cn1ccnc1CNC(=O)CCc1cccc(F)c1,127.3
9,Cc1ccc(C)c(-n2cc(CN3CCOCC3)c(-c3ccccc3)n2)c1,9.149
10,O=C(c1ccccc1N1CCOCC1)N1CCCC1Cn1cccn1 (stereo unspecified),-6.576
11,CN(Cc1ncnn1C1Cc2ccccc2C1)C1CCS(=O)(=O)C1 (stereo unspecified),124.4
12,CCN1CCN(C2CCN(CCOc3ccc(F)cc3)CC2)C1=O,105.5
13,O=C(NCc1nnc2n1CCCCC2)N1CCc2sccc2C1,8.039
14,Cc1ccc(NC2CCN(C(=O)COc3cccnc3)CC2)nn1,0.9961
15,CC(=O)N1CCCN(C(=O)NCCNc2cnccn2)CC1,106.7
16,CCN1CCN(C)C2(CCN(Cc3ccc(C)o3)CC2)C1=O.O=C(O)C(F)(F)F.O=C(O)C(F)(F)F,-15.65
17,CSc1nccc(N2CCC(=O)N(CC3CC3)C(C(C)C)C2)n1 (stereo unspecified),8.272
18,CC(C)(C)SCC(=O)NC(C)(C(N)=O)c1cccc(Cl)c1 (stereo unspecified),113.7
19,O=C(C1CCCC1)N1CCOC(c2nc(-c3ncccn3)no2)C1 (stereo unspecified),90.83
20,C/C=C(\C)CN1CCC2(CCC(=O)N2OCc2ccccc2F)CC1,2.227
21,CC(C)Cc1cc(C(=O)NCC(O)c2ccc(F)cc2)n(C)n1 (stereo unspecified),0.3453
22,COc1ccc2c(c1)OC1(CCN(Cc3ccc(C)cc3)CC1)CC2=O,104.7
23,Cc1nc(C)n(CC2CCCN2CCCc2nc3ccccc3o2)n1 (stereo unspecified),115.5
24,COc1ccc(CN2C[C@@H]3CN(CCO)C[C@@H]3C2=O)cc1,-4.847

row,SMILES,Percent Effect [%]
1,CC1CCN(S(=O)(=O)NC(C)Cc2ccco2)CC1 (stereo unspecified),1.293
2,CCn1cnnc1CNC(=O)N1CCN(c2ccccc2O)CC1,92.65
3,CCS(=O)(=O)CC(C)N(C)C(=O)COc1ccccc1C#N (stereo unspecified),95.28
4,Cc1nnc(-c2cccc(C#N)c2)n1C1CCN(C2CC2)C1=O (stereo unspecified),99.28
5,CCN1CCC(NC(=O)N(C)Cc2csc3ccccc23)CC1,1.913
6,CCN(CC)C(=O)[C@@H]1C[C@H](n2cc(-c3cccc(OC)c3)nn2)CN1,-3.277
7,COc1ccnc(N2CCN(C(=O)c3csnn3)CC2)n1,-4.272
8,O=C1CC[C@H]2CN(Cc3ncc[nH]3)CC[C@H]2N1CC1CCNCC1,-8.264
9,Cc1nc(CC2CCCN(Cc3nc(N)c4ccccc4n3)C2)no1 (stereo unspecified),-1.933
10,CC(C)N1C[C@H](O)C[C@H]1c1nc(-c2ccc(OC(F)(F)F)cc2)no1,-2.832
11,CC(C)(NC(=O)Cc1ccccc1F)C(C)(C)C(=O)O,10.54
12,O=C(O)C(F)(F)F.O=C(c1cscn1)N1CC[C@@H]2[C@@H]1CCN2CC1CCOCC1,90.26
13,c1cncc(NCCNC2CSCCSC2)c1,16.15
14,CCOc1ccc(CC(CNC(=O)c2occc2C)C(N)=O)cc1 (stereo unspecified),-2.596
15,O=C1NCC2(CCCN(C(=O)c3ccc4c(c3)CCCO4)CC2)O1 (stereo unspecified),15.15
16,Cc1cc(C(F)(F)F)nn1CC(C)C(=O)Nc1ccncc1 (stereo unspecified),0.9571
17,FC(F)(F)c1ccc(-c2n[nH]c3c2CN(CC2CCOC2)CC3)cc1 (stereo unspecified),2.824
18,Cn1cccc1C(=O)N1C[C@H](OCC2CCOCC2)[C@H]2COC[C@H]21,-0.3996
19,CNc1nc(CS(=O)(=O)c2ccccc2)cs1,7.424
20,O=C1COc2ccc(S(=O)(=O)NCC3CCCO3)c3c2N1CCC3 (stereo unspecified),-4.147
21,Cc1cccc(Nc2c(C#N)c(=O)n(C)c(=O)n2C)c1,-3.383
22,CC(=O)N(Cc1ncc(C(C)C)o1)C1CCN(Cc2nccn2C)C1 (stereo unspecified),-4.268
23,Cc1csc(CCNc2ccc(C#N)cn2)n1,-3.132
24,CCc1nc2n(n1)CC(NCc1cn(C)nc1-c1cccnc1)CC2 (stereo unspecified),-2.892

row,SMILES,Percent Effect [%]
1,O=c1nc(SCc2cccnc2)c2c(n1CCO)CCCC2,8.765
2,CCc1nc(CN(C)CC2CCN(CC(C)O)CC2)no1 (stereo unspecified),-10.69
3,Cc1cnc(CNC(=O)C[C@@H]2COC[C@H]3CN(C4CCC4)C[C@@H]23)cn1,-2.895
4,Cc1cc(C(=O)NCCN2CCC(C)CC2)nn1C(C)(C)C,102.5
5,CC(Sc1nnc(C2CC2)n1CC(N)=O)c1ccc(F)cc1F (stereo unspecified),-10.03
6,COc1ccc(OC)c2c(C)cc(N(C)Cc3cc(C)on3)nc12,-2.431
7,COc1cc(OC)cc(-c2noc(C(N)CCSC)n2)c1 (stereo unspecified),122.3
8,CCCN1CCC(N(C)CCC(=O)Nc2ccccc2SC)CC1,-1.207
9,CN(Cc1ccccc1-n1cccn1)C[C@@H]1CCCN2CCCC[C@H]12,-7.431
10,CCNC(=O)NCc1ccccc1NS(=O)(=O)c1ccccc1,26.47
11,O=C(O)[C@@H]1CN(Cc2cnc(C3CCCCC3)nc2)C[C@H]1C1CC1,0.2506
12,CC1CN(C(=O)c2ccc(C(N)=O)cc2)c2ccc(F)cc2O1 (stereo unspecified),-13.6
13,N#Cc1cccc(OCC(=O)N(Cc2ccsc2)C2CC2)c1,-11.35
14,CN1CCC2(CCC1=O)CCN(C(=O)Cc1ccc(O)c(F)c1)CC2,0.2124
15,CN(C)C(=O)c1cc(-c2ccccc2)[nH]n1,125.1
16,Cc1ccc(NC(=O)C2CSCN2C(=O)c2cnccn2)c(C)c1 (stereo unspecified),-0.3998
17,COc1ccc(CCC2CCCN(C(=O)c3cnc(N)nc3C)C2)cc1 (stereo unspecified),107.8
18,CC(C)c1cc(NC(CCO)c2ccccc2)n2nccc2n1 (stereo unspecified),9.375
19,c1cc2ccc(N3CCN(Cc4ccc5c(c4)OCO5)CC3)nc2[nH]1,-12.23
20,CC(C)CC(NC(=O)CSCC(N)=O)c1cccs1 (stereo unspecified),3.191
21,O=C(O)C(F)(F)F.O=C(c1ccc(F)cc1)N1CC[C@H]2[C@H]1CCN2CC1CCOCC1,-29.44
22,CCCS(=O)(=O)NCc1cccnc1OCc1ccccc1,9.301
23,CN1CCCN(S(=O)(=O)c2cnn(C)c2)c2cc(Cl)ccc21,-13.02
